Compound activity as filed in PubChem BioAssay.
Dicer processing = blocks human Dicer maturation of pre-miR-21; Q9UPY3; cat-ELCCA pre-miR-21 Dicer processing, chemiluminescence; stronger effect = higher value; z-score at 25 µM; 6% of 47,000 active; AID 1347074; in the data active = z-score above about 3, passing the limit was not always enough;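 note: plate controls were vehicle for no effect and no enzyme for full effect; higher signal means more uncleaved substrate so more Dicer inhibition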
Numbers without * were called inactive. The entries come from a sample that favours hits as a whole.

SMILES	Dicer processing
COc1ccc(Cl)cc1N=C1NC(=O)C(CC(=O)Nc2ccc(OC(F)(F)F)cc2)S1 (configuration not stated)	-0.34
O=c1[nH]c(-c2ccccn2)nc2c1CSCC2	-1.05
CCCCCCSC1=C(C#N)C(=O)NC(CO)S1 (configuration not stated)	-2.28
CC1/C(=N\O)CC(c2ccccc2)N(C)C1c1ccccc1 (configuration not stated)	-0.16
Cc1nnc2n1NC(c1ccc(F)cc1)C(C(=O)Nc1ccc(Br)cc1Cl)S2 (configuration not stated)	3.38*
CCN(CC)c1ccc(C2Nc3ccccc3-c3cc(C)nn32)cc1 (configuration not stated)	3.33*
O=c1[nH]c2sc(-c3ccccc3)cc2c(=O)n1-c1cccc(Cl)c1	4.38*
C=CCSc1n[nH]c(=O)n1C1CCCCC1	-1.05
CC(C)NC(=O)Nc1n[nH]c(Nc2ccc(Cl)cc2)n1	11.5*
CN1CCN(c2nc3c(c(=O)n(C)c(=O)n3C)n2Cc2ccccc2Cl)CC1	4.21*
NC(=S)Cc1cc(C(F)(F)F)cc(C(F)(F)F)c1	-0.22
O=c1nc(N2CCOCC2)nc(Nc2ccccc2)[nH]1	8.26*
CCOC(=O)c1sc2ncn3c(-c4ccccc4)nnc3c2c1C	-1.72
Clc1ccc(C2=NN3COc4ccccc4C3C2)cc1 (configuration not stated)	2.08
Nc1nnc(SCC(=O)N2CCc3ccccc3C2)s1	1.77
C[C@H]1O[C@@H](n2cc(F)c(=O)[nH]c2=O)[C@H](O)[C@@H]1O	3.06*
O=C(O)c1cccc2c1NC(c1ccccc1)C1C3CCC(C3)C21 (configuration not stated)	2.01
CC1CCc2c(sc3[nH]c(=S)n(-c4ccccc4)c(=O)c23)C1 (configuration not stated)	-0.48
O=C(Oc1ccc2cc(Br)ccc2c1)c1ccco1	5.85*
Cc1ccc2oc(-c3ccc(F)cc3)c(O)c(=O)c2c1	0.72
Cc1c(Cl)cccc1NC(=S)NNC(=O)c1ccccc1Cl	-2.24
O=C(O)C1C2C=CC3(CN(Cc4ccccc4)C(=O)C13)O2 (configuration not stated)	3.2*
CCOC(=O)N/N=C(\C)COc1ccc(-c2csnn2)cc1	-0.96
COc1c(Cl)cc(Cl)c(OC)c1C(=O)NC(=O)Nc1c(C)cc(Br)cc1C	-1.93
C=CCOC(=O)[C@@H](N)Cc1ccc(O)cc1	-8.5
SMILES	Dicer processing
COc1c(Cl)cc(Cl)c(OC)c1C(=O)NC(=O)Nc1c(Cl)cc([N+](=O)[O-])cc1Cl	-1.03
CC1(C)CC(=O)C2=C(C1)Nc1ncnn1C2c1ccc(Cl)cc1 (configuration not stated)	3.17*
Cc1nn(-c2ccc([N+](=O)[O-])cc2)c(N)c1C(N)=S	-1.47
Cc1nc2c(-c3ccccc3)c(C(F)(F)F)nn2c(C)c1-c1ccccc1	-0.38
C=CCN1Cc2ccc(C(=O)O)cc2C1	3.2*
CSc1cccc(NC(=S)NNC(=O)CC#N)c1	1.52
C=CCOc1ccc(C2C(C(=O)OC)=C(C)NC3=C2C(=O)c2ccccc23)cc1OCC (configuration not stated)	-0.3
S=C(N/N=C/C=C/c1ccccc1)NC1CC2C=CC1C2 (configuration not stated)	1.17
NC(=O)Cn1c(SC2CCCCC2)nc2ccccc21	1.74
Cc1cc2n(n1)C(c1ccsc1)Nc1ccccc1-2 (configuration not stated)	0.04
CCC1(C)CC(=O)N(c2cc(C(F)(F)F)cc(C(F)(F)F)c2)C(=O)C1	-0.17
CC(C)(Oc1ccc(Cl)cc1)C(=O)N1CCC2(CC1)NC(=O)c1ccccc1O2	-0.43
COCc1cc(C)nc2sc(C(=O)N3CCOCC3)c(N)c12	2.67
Cc1ccc(CN(C)CCc2ccccn2)cc1	1.5
Cc1cc(C)c2c(n1)sc1c(N(Cc3ccccc3)Cc3ccccc3)ncnc12	-0.77
CCOC(=O)Cn1c2ccccc2n2nc(C)nc12	-0.27
COc1ccc(C(=O)/C=C/Sc2ncc(C(F)(F)F)cc2Cl)cc1	0.32
Cc1ccc2oc(-c3ccccc3)cc(=O)c2c1	4.71*
Cc1c(CN2CCC(C(=O)c3ccc(F)cc3)CC2)sc2ccccc12	9.09
CNC(=O)NNC(=O)c1ccc(C(C)(C)C)cc1	-2.39
CCOC(=O)c1cc(C#N)c(Sc2n[nH]c(-c3cc(Cl)cc(Cl)c3)n2)nc1C(F)(F)F	-0.27
O=C1C=C(NC2Cc3ccccc3C2)CC(c2cccc(Cl)c2)C1 (configuration not stated)	-0.95
COc1ccc(OC)c(NC(=O)C(=O)NN)c1	-1.36
CCOC(=O)c1sc(SC)c2c1CC(c1ccccc1)CC2=O (configuration not stated)	3.69*
CCN1C(=O)C2(/C(=C(/O)c3ccc(OC)cc3)C(=O)C(=O)N2CCCOC)c2ccccc21 (configuration not stated)	1.97
SMILES	Dicer processing
COC(=O)c1noc(C)c1-c1ccnn1S(=O)(=O)c1cccc(C(F)(F)F)c1	-0.95
Cc1ccc(-c2nc(-c3cccnc3)no2)cc1C	1.98
N/C(=N\NS(=O)(=O)c1cc(C(F)(F)F)cc(C(F)(F)F)c1)c1ccccn1	1.01
COc1cccc2c1OC(c1cccs1)N1N=C(c3ccccc3O)CC21 (configuration not stated)	1.33
CCOC(=O)c1c(NC(=O)CCC(=O)O)sc2c1CCCC2=O	3.01*
Cc1cc2n(n1)C(c1ccc(O)cc1)Nc1ccccc1-2 (configuration not stated)	1.42
C/C(=C\C(=O)c1cccc(Cl)c1F)N(C)C	0.24
O=C(O)c1cc2c(ccc3ccccc32)o1	1.01
COCCCN1C(=O)C(=O)/C(=C(\O)c2ccc(F)cc2)C12C(=O)N(C)c1ccccc12 (configuration not stated)	2.27
CN1CCN(c2ncnc3oc(-c4ccccc4)c(-c4ccccc4)c23)CC1	1.72
COc1ccc(Oc2coc3cc(OC(=O)c4ccccc4OC)ccc3c2=O)cc1	1.29
CC(C)(C)NC(=O)c1cc2nc(-c3ccc(Br)cc3)cc(C(F)(F)F)n2n1	-1.21
O=C1CC(Nc2ccc(N3CCOCC3)cc2)C(=O)N1c1ccccc1F (configuration not stated)	2.84
CSc1nnc2c(n1)OC(c1ccc(C)o1)N(C(C)=O)c1ccc(Br)cc1-2 (configuration not stated)	-0.9
Cc1cc2n(n1)C(c1ccc(Cl)cc1)Nc1c(C)cccc1-2 (configuration not stated)	3.76*
CCCCNC(=S)N(CCC#N)C1CCCCC1	-0.62
CCOc1ccccc1CNc1nc2ccccc2n1CCN(CC)CC	5.34*
CCCS(=O)(=O)N1CCN(Cc2ccco2)CC1	2.05
O=C(Nc1ccc(F)c(Cl)c1)Oc1ccccc1	0.75
O=C(c1cccs1)N1CCCN(CC(O)COc2ccc(Cl)c(Cl)c2)CC1 (configuration not stated)	-1.37
Cc1ccc(-n2c(-c3ccccc3)c[n+]3c2CCCCC3)cc1	-1.54
COc1ccc(NS(=O)(=O)c2ccc(S(=O)(=O)c3ncc(C(F)(F)F)cc3Cl)s2)cc1	-1.09
FC(F)(F)Oc1ccccc1NC(=S)N1CCc2c([nH]c3ccccc23)C1C(F)(F)F (configuration not stated)	-6.98
O=C(O)CCC(=O)N1CCc2c([nH]c3ccccc23)C1C(F)(F)F (configuration not stated)	1.03
O=C(OCCSc1ccc(C(F)(F)F)cn1)c1ccc(Cl)cc1	-0.69
